# Test results as given in PubChem BioAssay AID1159580 (chemical genetic matrix, 2015).
# Out of some 5,500 compounds screened, about 2,000 (36%) were called active. Inconclusive results (about 18%) are left out. Some of the results follow. Values without a mark were called inactive. Cut-off read from the data, not from the text of the source: active = normalized growth mostly below about 0.91 (no sharp cut-off); inconclusive = no clear call, values can overlap the other calls; inactive = mostly above about 0.92.
# Test: chemical genetic growth profiling, strain panel (AID 1159580);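 note: tested at 20 µM; growth read once vehicle control cultures reached saturation at 30 °C; 1 = growth at the plate median or of vehicle wells; lower values mean less growth of the strain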
# Settings: S. cerevisiae deletion strains, growth OD
structure (smiles),measurement,setting,value
COc1ccc2oc3ccccc3c(=O)c2c1,normalized growth,"locus YAL021C, strain ccr4, stronger effect = lower value",0.948
same,normalized growth,"locus YAL026C, strain drs2, stronger effect = lower value",0.884 (active)
same,normalized growth,"locus YAL030W, strain snc1, stronger effect = lower value",0.926 (active)
same,normalized growth,"locus YBL061C, strain skt5, stronger effect = lower value",0.896 (active)
same,normalized growth,"locus YBR009C, strain hhf1, stronger effect = lower value",0.712 (active)
same,normalized growth,"locus YBR021W, strain FUR4, stronger effect = lower value",1.22 [resistant] (active)
same,normalized growth,"locus YBR023C, strain chs3, stronger effect = lower value",0.874 (active)
same,normalized growth,"locus YBR171W, strain sec66, stronger effect = lower value",0.886 (active)
same,normalized growth,"locus YBR229C, strain ROT2, stronger effect = lower value",0.885 (active)
same,normalized growth,"locus YBR231C, strain swc5, stronger effect = lower value",0.76 (active)
same,normalized growth,"locus YBR279W, strain paf1, stronger effect = lower value",0.883 (active)
same,normalized growth,"locus YCL011C, strain gbp2, stronger effect = lower value",0.899 (active)
same,normalized growth,"locus YCL016C, strain dcc1, stronger effect = lower value",0.842 (active)
same,normalized growth,"locus YCL029C, strain bik1, stronger effect = lower value",0.884 (active)
same,normalized growth,"locus YCL061C, strain MRC1, stronger effect = lower value",0.9 (active)
same,normalized growth,"locus YCL069W, strain vba3, stronger effect = lower value",0.922 (active)
same,normalized growth,"locus YCR088W, strain abp1, stronger effect = lower value",0.956
same,normalized growth,"locus YDL005C, strain med2, stronger effect = lower value",0.978
same,normalized growth,"locus YDL035C, strain GPR1, stronger effect = lower value",0.861
same,normalized growth,"locus YDL040C, strain nat1, stronger effect = lower value",0.935
same,normalized growth,"locus YDL074C, strain BRE1, stronger effect = lower value",0.762 (active)
same,normalized growth,"locus YDL101C, strain DUN1, stronger effect = lower value",0.76 (active)
same,normalized growth,"locus YDL134C, strain PPH21, stronger effect = lower value",0.791 (active)
same,normalized growth,"locus YDL185W, strain tfp1, stronger effect = lower value",0.809 (active)
same,normalized growth,"locus YDL192W, strain arf1, stronger effect = lower value",0.814 (active)
same,normalized growth,"locus YDR001C, strain nth1, stronger effect = lower value",0.944
same,normalized growth,"locus YDR069C, strain doa4, stronger effect = lower value",0.918
same,normalized growth,"locus YDR101C, strain arx1, stronger effect = lower value",0.88 (active)
same,normalized growth,"locus YDR137W, strain rgp1, stronger effect = lower value",0.556 (active)
same,normalized growth,"locus YDR150W, strain NUM1, stronger effect = lower value",0.904 (active)
same,normalized growth,"locus YDR159W, strain sac3, stronger effect = lower value",0.901
same,normalized growth,"locus YDR162C, strain NBP2, stronger effect = lower value",0.437 (active)
same,normalized growth,"locus YDR195W, strain ref2",1.28 [resistant] (active)
same,normalized growth,"locus YDR297W, strain sur2, stronger effect = lower value",0.935
same,normalized growth,"locus YDR318W, strain mcm21, stronger effect = lower value",0.862 (active)
same,normalized growth,"locus YDR334W, strain swr1, stronger effect = lower value",0.852 (active)
same,normalized growth,"locus YDR335W, strain msn5, stronger effect = lower value",0.874 (active)
same,normalized growth,"locus YDR388W, stronger effect = lower value",0.901 (active)
same,normalized growth,"locus YDR392W, strain spt3, stronger effect = lower value",0.35 (active)
same,normalized growth,"locus YDR502C, strain sam2, stronger effect = lower value",0.848 (active)
same,normalized growth,"locus YEL003W, strain gim4, stronger effect = lower value",0.819 (active)
same,normalized growth,"locus YEL037C, strain rad23, stronger effect = lower value",0.925
same,normalized growth,"locus YEL061C, strain CIN8 (second series), stronger effect = lower value",0.676 (active)
same,normalized growth,"locus YEL061C, strain CIN8, stronger effect = lower value",0.718 (active)
same,normalized growth,"locus YER015W, strain faa2, stronger effect = lower value",0.931
same,normalized growth,"locus YER016W, strain bim1, stronger effect = lower value",0.903 (active)
same,normalized growth,"locus YER110C, stronger effect = lower value",0.837 (active)
same,normalized growth,"locus YER111C, strain swi4, stronger effect = lower value",0.87 (active)
same,normalized growth,"locus YER155C, strain BEM2 (second series), stronger effect = lower value",0.249 (active)
same,normalized growth,"locus YER155C, strain BEM2, stronger effect = lower value",0.997
same,normalized growth,"locus YER167W, strain BCK2, stronger effect = lower value",0.918
same,normalized growth,"locus YFR010W, strain ubp6, stronger effect = lower value",0.904
same,normalized growth,"locus YGL078C, strain dbp3, stronger effect = lower value",0.9 (active)
same,normalized growth,"locus YGL086W, strain mad1, stronger effect = lower value",0.836 (active)
same,normalized growth,"locus YGL167C, strain pmr1, stronger effect = lower value",0.902 (active)
same,normalized growth,"locus YGL173C, strain kem1, stronger effect = lower value",0.882 (active)
same,normalized growth,"locus YGL227W, strain vid30, stronger effect = lower value",0.94
same,normalized growth,"locus YGL240W, strain doc1, stronger effect = lower value",0.785 (active)
same,normalized growth,"locus YGL248W, strain PDE1, stronger effect = lower value",0.836 (active)
same,normalized growth,"locus YGL253W, strain hxk2, stronger effect = lower value",0.74 (active)
same,normalized growth,"locus YGR135W, strain pre9, stronger effect = lower value",0.811 (active)
same,normalized growth,"locus YGR252W, strain gcn5, stronger effect = lower value",0.799
same,normalized growth,"locus YHR013C, strain ard1, stronger effect = lower value",0.631 (active)
same,normalized growth,"locus YHR027C, strain rpn1, stronger effect = lower value",0.939
same,normalized growth,"locus YHR030C, strain SLT2, stronger effect = lower value",0.656 (active)
same,normalized growth,"locus YHR079C, strain IRE1 (second series), stronger effect = lower value",0.902 (active)
same,normalized growth,"locus YHR094C, strain hxt1, stronger effect = lower value",0.912 (active)
same,normalized growth,"locus YHR129C, strain ARP1, stronger effect = lower value",0.897 (active)
same,normalized growth,"locus YHR142W, strain chs7, stronger effect = lower value",0.688 (active)
same,normalized growth,"locus YHR200W, strain rpn10, stronger effect = lower value",0.862 (active)
same,normalized growth,"locus YIL066C, strain RNR3, stronger effect = lower value",0.761 (active)
same,normalized growth,"locus YIL073C, strain SPO22, stronger effect = lower value",0.736
same,normalized growth,"locus YIL125W, strain kgd1, stronger effect = lower value",0.9 (active)
same,normalized growth,"locus YIR030C, strain dcg1, stronger effect = lower value",0.91 (active)
same,normalized growth,"locus YJL092W, strain hpr5, stronger effect = lower value",0.944
same,normalized growth,"locus YJL095W, strain BCK1 (second series), stronger effect = lower value",0.65 (active)
same,normalized growth,"locus YJL095W, strain BCK1, stronger effect = lower value",0.428 (active)
same,normalized growth,"locus YJL115W, strain asf1, stronger effect = lower value",0.948
same,normalized growth,"locus YJL129C, strain trk1, stronger effect = lower value",0.921
same,normalized growth,"locus YJL134W, strain LCB3, stronger effect = lower value",0.913 (active)
same,normalized growth,"locus YJL154C, strain vps35, stronger effect = lower value",0.947
same,normalized growth,"locus YJL164C, strain tpk1, stronger effect = lower value",0.844 (active)
same,normalized growth,"locus YJL166W, strain qcr8, stronger effect = lower value",0.756 (active)
same,normalized growth,"locus YJL168C, strain set2, stronger effect = lower value",0.903 (active)
same,normalized growth,"locus YJL187C, strain SWE1 (second series), stronger effect = lower value",0.828 (active)
